# Only some compounds are listed: those with a hit (about 2.1% of all), similar ones and a draw of the others.
# D2 PAM-1 = positive allosteric modulators of human D2 dopamine receptor; HEK293 T-REx D2, calcium flux, EC20 dopamine potentiation; hit rate 0.34% among 340,000; P14416; potentiation, % at 10 µM;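 active means potentiation over 3 SD above the plate norm, cut at about 30% in these data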; further: 0% is about no effect
# Target sequence (P14416 whole entry, looked up): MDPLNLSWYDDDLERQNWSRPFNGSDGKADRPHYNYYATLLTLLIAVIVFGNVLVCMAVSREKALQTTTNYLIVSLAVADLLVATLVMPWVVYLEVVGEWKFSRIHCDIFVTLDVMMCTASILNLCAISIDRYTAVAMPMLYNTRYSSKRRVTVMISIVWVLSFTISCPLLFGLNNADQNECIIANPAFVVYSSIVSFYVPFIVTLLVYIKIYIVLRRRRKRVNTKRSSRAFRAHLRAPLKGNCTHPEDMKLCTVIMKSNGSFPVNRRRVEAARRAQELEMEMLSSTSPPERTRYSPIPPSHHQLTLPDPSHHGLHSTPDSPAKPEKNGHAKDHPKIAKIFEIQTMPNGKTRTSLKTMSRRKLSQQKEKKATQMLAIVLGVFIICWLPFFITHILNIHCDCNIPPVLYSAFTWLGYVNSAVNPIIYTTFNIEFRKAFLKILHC
#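 Primary screen. Calcium kinetics in induced HEK293 T-REx D2 cells: compound pre-addition 180 s, EC20 dopamine, 180 s more.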
# D2 PAM-2 = positive allosteric modulators of human D2 dopamine receptor. P14416. potentiation, % (test concentration not listed). hit rate 0.23% among 360,000. DiscoveRx D2 beta-arrestin cells, luminescence, 90 min; 100% = 57 uM dopamine signal. AID 624464; in the data active means potentiation above about 50%; inconclusive means mostly about 30% to 49%
#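 D2 cells co-treated with compound plus 50 nM dopamine (EC20) for 90 min at 37 deg C to detect potentiation. Beta-arrestin recruitment was read as enzyme-fragment luminescence after 1 h at ambient temperature. Full response was set by 57 uM dopamine.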
# LDHA block = LDHA (human) enzyme inhibition. P00338. purified LDHA, NADH/diaphorase-resazurin fluorescence; active compounds read low. activity change, % (values are at about 110 or 230 µM). hit rate 0.15% among 480,000; in the data active means activity change below about -30%; inconclusive means mostly about -25% to -30%;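 further: plate controls were DMSO wells for no effect and wells without enzyme for full effect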
#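 Remaining NADH was detected by diaphorase (0.133 mg/mL) converting 37 µM resazurin to fluorescent resorufin, read at 0 and 20 minutes. The preceding 5-minute room-temperature reaction used 2 nM LDHA, 0.2 mM sodium pyruvate and 0.06 mM NADH at pH 7.4.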
# D2 antag = antagonizes the human D2 dopamine receptor; P14416; HEK293 TREx D2 cells, calcium flux, dopamine EC80; inhibition, % at 10 µM; hit rate 2% among 340,000; in the data active means inhibition above about 30%; inactive means below that, where a call was filed; further: 0% is about no effect
#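 Read-out: kinetic calcium fluorescence (1 cycle/s) in inducible HEK293 T-REx D2 cells after an EC80 dopamine addition that followed 180 s compound preincubation. Loss of the dopamine response indicates antagonism.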
# D2 ag-1 = activates the human D2 dopamine receptor; P14416; HEK293 T-REx D2 cells, calcium flux agonist mode; activation, % at 2 µM; hit rate 0.53% among 340,000; AID 485358;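 active means activation over 3 SD above normal in the single-dose calcium agonist read, cut at about 30% in these data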; further: 0% is about no effect
#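 Tetracycline-induced HEK293 Trex cells with D2 receptor force-coupled to calcium signaling, plated overnight at 30 C and loaded with no-wash calcium dye. Calcium flux read kinetically for 180 s after compound addition; responses flag agonists.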
# D2 ag-2 = human D2 receptor agonism in beta-arrestin assay; P14416; DiscoveRx PathHunter D2 beta-arrestin, luminescence, 90 min; 100% = 57 uM dopamine signal; activation, % (no concentration beside the values); hit rate 0.084% among 360,000; AID 624465; in the data active means activation above about 40%; inconclusive means between about 15% and that limit
#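 Agonist mode: compounds alone added to overnight-plated D2 PathHunter cells for 90 min at 37 C, with 57 uM final dopamine (EC100) defining full response. Beta-arrestin recruitment detected by chemiluminescent reagent, read after 1 h at ambient temperature.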
# Numbers without * were called inactive; u = inconclusive; x = no result given.
SMILES,D2 PAM-1,D2 PAM-2,LDHA block,D2 antag,D2 ag-1,D2 ag-2
CCC(=O)N1CCc2cc(S(=O)(=O)NCCC(=O)N3CCN(c4ccccn4)CC3)ccc21,39*,3,-10,15,-1,1
N/C(COc1ncn(-c2ccccc2)n1)=N\S(=O)(=O)c1ccc(Cl)cc1Cl,32*,4,-6,-3,1,-2
COc1cccc(NS(=O)(=O)c2ccc(Br)s2)c1,8,-8,-1,34*,0,0
Cc1[nH]c2ccccc2c1CCNC(=O)c1ccc2c(c1[N+](=O)[O-])C(=O)c1ccccc1C2=O,-9,93*,28,-5,0,u
CCn1c(O)c(/C=C2\C=Nc3ccccc32)sc1=Nc1ccccc1,0,-2,-7,-5,0,-2
CN(C)C(CNC(=S)Nc1cccc(Cl)c1)c1ccccc1 (stereo not given),x,-18,-2,55*,0,-6
COc1ccccc1N1CCN(Cc2nc(N)nc(Nc3ccc(C)c(Cl)c3)n2)CC1,x,-7,-4,55*,1,1
O=C1c2cccc3c([N+](=O)[O-])ccc(c23)C(=O)N1O,-2,4,1,27,0,42*
CSc1ccccc1NC(=O)/C(=C/c1ccco1)c1ccccc1,x,x,-4,x,x,x
CN(C)c1ccc(NC(=O)c2ccc3ccccc3c2)cc1,x,x,4,x,x,x
COC(=O)c1ccc(NC(=S)Nc2ccc(O)cc2)cc1,9,-3,-1,-5,1,7
CC1(C)CC(=O)C(C=NCCc2ccc(S(N)(=O)=O)cc2)=C(O)C1,x,-4,-7,x,x,-2
CN(Cc1nc(-c2cccc(Cl)c2)no1)C1CCOCC1,7,-10,0,47*,0,1
O=C(CSC1=NCCN1)Nc1cccc(C(F)(F)F)c1,-21,-13,-9,75*,1,-2
CC1(OC(=O)C2CCCC2)C(=O)C=C2C=C(c3ccsc3)N(c3ccccc3)C=C2C1=O (stereo not given),9,-2,11,36*,0,15
CCOc1ccc2c(c1)c(=O)c(S(=O)(=O)c1ccccc1)cn2CC(=O)Nc1cccc(Cl)c1,x,x,10,x,x,x
Cc1ccc(-c2nc3cnccn3c2Nc2ccc3c(c2)OCO3)o1,-5,9,6,36*,1,5
COc1ccc(OC)c(-c2nc(C(=O)NC3CCN(Cc4ccccc4)CC3)cc3c2[nH]c2ccccc23)c1,-24,-97,-2,81*,0,-4
COc1ccc(C2=NS(=O)(=O)N(C)C(C(=O)N3CCOCC3)=C2)cc1,-4,-8,-5,8,0,-5
O=C(CSc1ncnc2nc[nH]c12)Nc1ccccc1Cl,x,x,5,x,x,x
Cc1nn(CCc2nc(-c3ccccc3)cs2)c2[nH]c(=O)cc(C(F)(F)F)c12,x,x,9,x,x,x
COc1ccc2nc(Nc3sc4c(c3C(N)=O)CCCC4)sc2c1,-7,55*,-1,14,2,u
Cc1ccc(C)c(N(CC(=O)NC2CCCC2)C(=O)CCC(=O)Nc2cc(C)on2)c1,-24,-1,-6,36*,0,0
Cc1ccc(S(=O)(=O)N2CCCCC2)cc1NC(=O)CSc1ccc2c(c1)OCCO2,-7,-5,4,6,-2,-4
COC(=O)c1sc(NC(=O)[C@@H](NC(=O)c2ccccc2F)C(C)C)nc1C,x,x,-7,x,x,x
SMILES,D2 PAM-1,D2 PAM-2,LDHA block,D2 antag,D2 ag-1,D2 ag-2
CCCN1CNc2c(c(=O)[nH]c(=S)n2-c2ccc(Cl)cc2)C1,10,-3,-5,-3,0,-1
CCC1(C)SC(NC(C)=O)=NN1C(C)=O (stereo not given),8,-6,-8,0,4,-2
O=C(NCc1ccccc1CN1CCCC1)c1ccc(OCc2cscn2)cc1,-7,-3,-7,35*,1,-2
Oc1ccccc1N1CCN(C(=S)Nc2ccc(SC(F)F)cc2)CC1,7,23,-3,-10,3,8
O=C1C2CCCN2C(c2ccccc2)N1c1nccs1 (stereo not given),1,-1,-4,67*,0,-1
O=C(CCC(=O)N1CCc2ccccc21)Nc1ccccc1,-9,-10,-6,36*,0,-2
Cc1ccc(C(O)CNC(=O)C2CC=CCC2)cc1 (stereo not given),x,x,0,x,x,x
C=CCn1c(=O)c(C#N)cc2c(=O)n3ccccc3nc21,1,-7,8,58*,0,-1
O=C(Cc1ccc(F)cc1)NCCS(=O)(=O)N1CCN(c2ccccc2)CC1,-6,-6,3,46*,10,u
Cc1ccc(C(=O)NC2CC3CCC(C2)N3C)cc1 (stereo not given),15,-13,-2,12,0,-5
c1ccc(Cc2c[nH]c3ccccc23)cc1,6,-3,-4,-6,0,6
Cc1ccccc1C(=O)NCCCNC(=O)c1ccccn1,31*,0,-5,2,-2,-1
O=C(CCSc1ccccc1F)Nc1cccc(-n2cnnn2)c1,x,x,-2,x,x,x
OCC1(Cc2ccccc2)CCN(Cc2cnn(-c3ccccc3F)c2)CC1,-21,-18,-6,31*,0,-2
COc1ccc(OCCOCCN2CCN(C)CC2)cc1,-10,-2,-23,-3,0,-2
CSCCC(NC(=O)OC(C)(C)C)C(=O)Oc1ccc2c(=O)c(-c3ccc4c(c3)OCCO4)coc2c1 (stereo not given),10,-5,-4,33*,0,-5
CN(C)S(=O)(=O)c1ccc(S(=O)(=O)N2CCN(CCC#N)CC2)cc1,-1,-3,-1,-18,2,0
Cc1cc2nnc(SCC(=O)N3CCCCC3)n2c(N)n1,16,-5,-3,2,0,-5
CC1CCCCC1NC(=O)c1cc(Sc2cccc(Cl)c2)nc2ccccc12 (stereo not given),x,x,12,x,x,x
COc1ccc(Cn2c(C)nc3c(c(=O)c4ccccc4n3C)c2=O)cc1,5,-2,1,2,-2,0
Cc1c(C(=O)N2CCN(S(=O)(=O)c3ccccc3)CC2)oc2ccccc12,-8,3,-4,34*,0,-5
O=S(=O)(Cc1ccc(Cl)cc1)c1ccccc1-c1nnc(-c2ccccc2)o1,8,10,-5,55*,1,1
COc1cc(/C=C(/C#N)C(=O)OC(C)C)cc(Cl)c1O,x,x,-15,x,x,x
COc1ccc(C2=NN(C(=O)CN3CCc4cc(OC)c(OC)cc4C3)C(c3ccco3)C2)cc1 (stereo not given),x,x,10,x,x,x
Cc1cccc(Cn2c(C(C)(C)C)cc3cccnc32)c1,-5,-35,-2,45*,0,-5
Cc1cc(C)c(NC(=O)C2CCCN(S(=O)(=O)c3c(C)noc3C)C2)c(C)c1 (stereo not given),30,x,-2,x,-1,x
CC(C)CCNC(=O)C(=O)NC1CCCCC1,x,x,-7,x,x,x
COc1cccc(CNCc2cccc(Br)c2)c1OC,-10,-15,-16,36*,1,7

# Compound activity (PubChem)
